# Results: PubChem BioAssay AID504333 (National Center for Advancing Translational Sciences (NCATS), 2011)
# Screen size: about 360,000 compounds; about 16,000 (4.4%) were called active. Inconclusive results (about 9%) are left out. The sample holds actives, similar compounds and a random draw of the others, so the mix is not that of the screen. The call rests on the fitted dose curve; in most records, active means well fitted inhibition curve with a large enough effect; inconclusive means small, poorly fitted or top-dose-only effect; inactive means no such curve, though single readings can be large or run the other way.
# Molecular target: Bromodomain adjacent to zinc finger domain protein 2B (Homo sapiens) (UniProt Q9UIF8)
# Experiment: qHTS Assay for Inhibitors of BAZ2B; further: nearly all actives have a fitted effect of over 60% in size
# Details: AlphaScreen BAZ2B-H3K14Ac peptide displacement; series mostly up to 114 µM; activity change, negative = inhibition: at the top concentration
# In short: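 Protein-peptide AlphaScreen: BAZ2B 50 nM, b-H3K14Ac 50 nM, 1x PBS pH 7.4 + 0.01% Tween-20. Preincubation 30 min RT; cpd 30 min RT (top 110 uM); beads 20 min RT, light-protected.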
# On the % scale 0 is the no-effect control and ±100 the full control effect; potency means the concentration at half of the fitted maximal effect.
# Sequence of Bromodomain adjacent to zinc finger domain protein 2B (Homo sapiens) (Q9UIF8 whole entry, looked up, the tested form may be a part): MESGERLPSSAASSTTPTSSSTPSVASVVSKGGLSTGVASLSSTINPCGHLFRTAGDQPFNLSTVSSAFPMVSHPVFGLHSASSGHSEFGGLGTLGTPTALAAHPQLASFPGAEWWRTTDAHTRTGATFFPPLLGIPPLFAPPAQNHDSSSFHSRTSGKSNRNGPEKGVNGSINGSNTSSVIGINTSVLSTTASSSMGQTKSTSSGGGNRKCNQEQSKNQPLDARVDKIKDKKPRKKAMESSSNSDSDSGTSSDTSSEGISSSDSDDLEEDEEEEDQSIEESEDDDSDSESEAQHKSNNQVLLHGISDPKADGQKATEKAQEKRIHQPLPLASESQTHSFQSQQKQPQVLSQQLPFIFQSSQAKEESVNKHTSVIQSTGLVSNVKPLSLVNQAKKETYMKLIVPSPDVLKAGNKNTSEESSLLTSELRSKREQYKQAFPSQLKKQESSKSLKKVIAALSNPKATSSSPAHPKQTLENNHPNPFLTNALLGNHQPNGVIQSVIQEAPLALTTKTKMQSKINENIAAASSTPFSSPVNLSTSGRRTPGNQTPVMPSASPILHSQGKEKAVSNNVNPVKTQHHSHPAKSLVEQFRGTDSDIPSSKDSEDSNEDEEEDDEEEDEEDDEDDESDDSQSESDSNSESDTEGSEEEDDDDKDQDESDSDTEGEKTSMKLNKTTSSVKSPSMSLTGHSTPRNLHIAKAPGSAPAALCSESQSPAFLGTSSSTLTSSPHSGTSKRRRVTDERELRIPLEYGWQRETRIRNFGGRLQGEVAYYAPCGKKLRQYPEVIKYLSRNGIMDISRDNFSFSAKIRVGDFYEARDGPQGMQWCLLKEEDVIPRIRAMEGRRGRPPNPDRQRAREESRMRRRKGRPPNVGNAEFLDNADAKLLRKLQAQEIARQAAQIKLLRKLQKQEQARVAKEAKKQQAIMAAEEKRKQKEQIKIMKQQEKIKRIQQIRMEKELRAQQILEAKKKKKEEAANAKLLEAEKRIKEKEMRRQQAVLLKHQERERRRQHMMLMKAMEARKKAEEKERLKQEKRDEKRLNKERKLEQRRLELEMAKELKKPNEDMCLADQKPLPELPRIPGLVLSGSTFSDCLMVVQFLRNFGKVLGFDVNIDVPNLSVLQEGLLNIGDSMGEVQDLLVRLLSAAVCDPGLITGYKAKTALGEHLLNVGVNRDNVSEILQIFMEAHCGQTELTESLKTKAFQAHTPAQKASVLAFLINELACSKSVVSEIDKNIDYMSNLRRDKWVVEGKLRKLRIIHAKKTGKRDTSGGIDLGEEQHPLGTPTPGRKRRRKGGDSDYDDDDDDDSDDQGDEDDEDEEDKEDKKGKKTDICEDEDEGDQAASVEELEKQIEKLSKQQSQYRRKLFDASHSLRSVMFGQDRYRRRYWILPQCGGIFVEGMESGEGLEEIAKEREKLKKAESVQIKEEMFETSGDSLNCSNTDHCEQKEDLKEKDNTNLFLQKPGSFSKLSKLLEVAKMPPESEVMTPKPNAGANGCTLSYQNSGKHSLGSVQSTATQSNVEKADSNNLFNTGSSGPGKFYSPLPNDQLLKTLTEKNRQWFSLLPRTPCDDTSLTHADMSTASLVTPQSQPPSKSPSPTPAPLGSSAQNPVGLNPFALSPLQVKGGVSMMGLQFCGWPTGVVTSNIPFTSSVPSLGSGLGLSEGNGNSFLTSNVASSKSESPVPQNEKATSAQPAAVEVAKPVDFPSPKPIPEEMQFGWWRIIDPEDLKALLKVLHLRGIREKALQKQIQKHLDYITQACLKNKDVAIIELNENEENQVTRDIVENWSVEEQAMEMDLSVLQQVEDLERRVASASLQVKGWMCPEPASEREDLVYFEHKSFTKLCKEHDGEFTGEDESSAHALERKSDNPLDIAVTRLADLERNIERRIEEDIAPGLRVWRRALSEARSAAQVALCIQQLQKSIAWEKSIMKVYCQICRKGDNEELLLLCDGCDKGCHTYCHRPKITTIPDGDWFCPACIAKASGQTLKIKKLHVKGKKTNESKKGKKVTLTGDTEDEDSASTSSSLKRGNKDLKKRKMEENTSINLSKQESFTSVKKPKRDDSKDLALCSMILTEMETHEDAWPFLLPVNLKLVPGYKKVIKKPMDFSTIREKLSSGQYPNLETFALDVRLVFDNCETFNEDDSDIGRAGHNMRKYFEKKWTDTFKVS
Structure (SMILES),"activity change, negative = inhibition",Potency
O=C(COC(=O)c1ccccc1F)Nc1cc(S(=O)(=O)N2CCOCC2)ccc1N1CCCC1,-2.68% (inactive),
CC1=CC(C)(C)N(C(=O)CSc2nnc(-c3ccccc3)o2)c2ccc(C)cc21,-12.4% (inactive),
Cc1ccc(COc2ccc(/C=N/NC(=O)CN3CCCCC3)cc2)cc1,-21.8% (inactive),
CC(C)c1ccc(NC(=O)CN(C)S(=O)(=O)c2ccc3c(c2)c(=O)n(C)c(=O)n3C)cc1,-2.58% (inactive),
CCN(CC)c1ccc(/C=N/Nc2nc(C)cc(C)n2)c(O)c1,,25.1 µM (active)
COc1cccc(CNC(=O)C(=O)NCC(c2cccs2)S(=O)(=O)c2ccccc2)c1 (centres undefined),30.7% (inactive),
O=C(N/N=C/c1ccccn1)c1cccc(NC(=O)c2ccc(Cl)cc2)c1,14.4% (inactive),
CN1CCN(C2(CNC(=O)COc3ccc(C(C)(C)C)cc3)CCCCC2)CC1,-24.8% (inactive),
CCOc1ccc(/C=N/NC(=O)CSc2ccccn2)cc1O,-16.7% (inactive),
COc1ccc(N2CCN(C(=O)CSCc3nc(-c4ccccc4Cl)oc3C)CC2)cc1,4.75% (inactive),
CC(=O)Nc1cccc(-c2csc(Nc3cccc(C)n3)n2)c1,-4.54% (inactive),
O=C1/C(=C/c2cccs2)SC(=S)N1C1CCS(=O)(=O)C1 (centres undefined),,22.4 µM (active)
Cc1c(C(=O)c2cccc([N+](=O)[O-])c2)c2ccccn2c1CCC#N,,50.1 µM (active)
COc1ccc(C2C(C(C)=O)=C(O)C(=O)N2Cc2cccnc2)cc1 (centres undefined),-37.3% (inactive),
Cc1cccc(NC(=O)CSc2nnc(CNC(=O)c3cccc(C)c3)n2-c2ccccc2)c1,-15.6% (inactive),
O=C(Nc1ccccc1)/C(=C\c1ccco1)NC(=O)c1ccco1,-17.7% (inactive),
Cc1nc2c(-c3ccccc3)c(C)nn2c(C)c1CCC(=O)NCCc1ccccc1,3.94% (inactive),
CC(=O)NCc1ccc(-c2csc(NC(=O)CCCc3nc4ccccc4c(=O)[nH]3)n2)cc1,-1.79% (inactive),
CC1CCCN(CC(O)COCc2ccccc2)C1 (centres undefined),-6.53% (inactive),
CCCCN1C(=O)c2[nH]nc(-c3ccccc3O)c2C1c1cccc(OCc2ccccc2)c1 (centres undefined),-26.7% (inactive),
CCOC(=O)N1CCc2c(sc3c2c(=O)n(Cc2ccccc2)c(=O)n3CC(=O)Nc2cccc(C)c2)C1,3.88% (inactive),
CC(=O)NC(Cc1c[nH]c2ccccc12)C(=O)O (centres undefined),-15.6% (inactive),
O=C(c1cccc(Cl)c1)N1CCN(CCc2ccncc2)CC1,-24.8% (inactive),
COc1ccccc1NC(=O)Cn1cnc2ccc(S(=O)(=O)N3CCC(C)CC3)cc2c1=O,-23.3% (inactive),
COC(=O)c1ccc2c(c1)N(CC(=O)Nc1ccc(C)c(C)c1)C(=O)c1ccccc1S2,-1.49% (inactive),
c1ccc(CN2CCC(N=C3NN=C(c4ccc5c(c4)OCCO5)CS3)CC2)cc1,,39.8 µM (active)
COc1cccc(NC(=O)c2ccc3c(SCC(=O)O)c4c(nc3c2)CCCC4)c1,-23.9% (inactive),
CC1CC(c2ccccc2)n2nc(NC(=O)c3cccs3)nc2N1 (centres undefined),,79.4 µM (active)
CCN(CC)c1cc(NC2CCCCC2)c2c3c(onc13)-c1ccccc1C2=O,,3.55 µM (active)
